# Laboratory results published in PubChem BioAssay (NCATS).
# Records with an inconclusive call do not appear. Entries that show only a call come without a potency. Unmarked numbers belong to inactive results. Active and inactive are the calls of the source. The call rests on the fitted dose curve; in most records, active means well fitted activation curve with a large enough effect; inconclusive means small, poorly fitted or top-dose-only effect; inactive means flat fitted curve, though single readings scatter.
# Experiment: Primary redox qHTS assay for identification of artifact compounds. (AID 1845223)
# Conditions: Amplex Red/HRP redox cycling with DTT, fluorescence; series mostly up to 53.8 µM
# Summary of the method: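 Redox-cycling detection via DTT (250 uM final) oxidation coupled to Amplex Red (25 uM)/HRP (250 mU/mL) in HBSS. 15 min preincubation plus 30 min after DTT, room temperature. Ex/Em 525/598 nm; 4-parameter Hill fit against DMSO and 10 uM DA3003.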
Structure (SMILES),Potency,redox activity (% of DA3003)
C=CC1(C)C=C2C(O)CC3C(C)(C(=O)O)CCCC3(C)C2CC1 (stereo not given),inactive,
CC(C)[C@H]1CCC(CO)=C[C@@H]1/C=C(\CO)C(=O)O,inactive,
CC1(C)C(=O)C(C)(C)c2cc(C(=O)Nc3ccc(C(=O)O)cc3)ccc21,inactive,
CN1C(=O)N[C@@H](Cc2c[nH]c3c(Cl)cccc23)C1=O,inactive,
O=C(CCCCc1ccc2ccccc2c1)C(F)(F)F,inactive,
COc1cc(C2Oc3c(O)cc(CCCO)cc3C2CO)ccc1O[C@H]1O[C@H](C)[C@@H](O)[C@H](O)[C@@H]1O (stereo not given in full),inactive,
Cc1cc(C)c(S(=O)(=O)N(Cc2ccc(-c3cccc(S(C)(=O)=O)c3)cc2)Cc2ccc(C(F)(F)F)o2)c(C)c1,inactive,
O=C(O)C[C@H](O)C[C@H](O)/C=C/c1c(C2CC2)nc2ccccc2c1-c1ccc(F)cc1,inactive,
CC1CCC2(C(=O)OC3OC(COC4OC(CO)C(O)C(O)C4O)C(O)C(O)C3O)CCC3(C)C(=CCC4C5(C)CCC(O)C(C)(C(=O)O)C5CCC43C)C2C1(C)O (stereo not given),,2.59% [at 11.5 µM]
C[C@]12CC[C@@H]3c4ccc(O[C@@H]5O[C@H](C(=O)O)[C@@H](O)[C@H](O)[C@H]5O)cc4CC[C@H]3[C@@H]1CCC2=O,inactive,
CC1(C)CCCC2(C)C3=C(C(=O)OC3O)C(O)CC12 (stereo not given),inactive,
COC1=CC(=O)O[C@@H](CCc2ccccc2)[C@@H]1O,inactive,
C[C@@H]1C[C@H](O[C@@H]2O[C@H](CO[C@@H]3OC[C@](O)(CO)[C@H]3O)[C@@H](O)[C@H](O)[C@H]2O)CC(C)(C)[C@H]1/C=C/[C@@H](C)O,inactive,
CC1(C)CCC[C@@]2(C)[C@H]1[C@H](O)C=C1COC(=O)[C@@]12O,inactive,
CC(=C/C(=O)O)/C=C/[C@]1(O)[C@@]2(C)CO[C@]1(C)C[C@H](O[C@@H]1O[C@H](CO)[C@@H](O)[C@H](O)[C@H]1O)C2,inactive,
CC1=C2C(=O)C=C(CO)[C@@H]2[C@H]2OC(=O)[C@H](C)[C@@H]2[C@@H](O)C1,inactive,
COc1cc(/C=C/C(=O)OC[C@H]2O[C@H](O[C@]3(CO)O[C@H](CO)[C@@H](O)[C@@H]3O)[C@H](O)[C@@H](O)[C@@H]2O)cc(OC)c1O,inactive,
CC[C@@H](c1ccc(F)c(F)c1)n1c(C(=O)OC)c(-c2ccno2)[nH]c1=S,inactive,
COCCCNCC1COc2ccccc2O1 (stereo not given),inactive,
CCC[C@@H]1C[C@@H](C(=O)N[C@H](C(C)Cl)[C@H]2O[C@H](SC)[C@H](O)[C@@H](O)[C@H]2O)N(C)C1 (stereo not given in full),inactive,
CC(=O)c1c(O)cc2c(c1C)C(=O)CC(O)C2 (stereo not given),inactive,
Oc1ccc([C@H]2COc3cc(O)ccc3C2)cc1,inactive,
CC1(C)CC(=O)N(CCCCN2CCN(c3ncccn3)CC2)C(=O)C1,inactive,
C=C1C[C@]23C[C@H]1CC[C@H]2[C@]1(C)CCC[C@@]2(CO)C(=O)O[C@H]([C@H]21)[C@@H]3O,inactive,
C=CC(C)(C)C1(CC2NC(=O)C3CCCN3C2=O)C(=O)Nc2cc3c(cc21)C=CC(C)(C)O3 (stereo not given),inactive,
CC1CCC2(NC1)OC1C(=O)C3C4CCC5CC(O[C@@H]6O[C@H](CO)[C@@H](O)[C@H](O)[C@H]6O[C@@H]6O[C@@H](C)[C@H](O)[C@@H](O)[C@H]6O)CCC5(C)C4CCC3(C)C1C2C (stereo not given in full),inactive,
O=C(C1CC1)N1CC[C@@H](Cc2n[nH]c(=O)n2-c2ccc(-c3ccc4occc4c3)cc2)C1,inactive,
C/C=C(\C)C(=O)O[C@H]1[C@H](O)[C@]2(COC(C)=O)[C@H](O)C[C@]3(C)C(=CCC4[C@@]5(C)CC[C@H](O[C@@H]6O[C@H](C(=O)O)[C@@H](O[C@@H]7O[C@H](CO)[C@@H](O)[C@H](O)[C@H]7O)[C@H](O)[C@H]6O[C@@H]6O[C@H](CO)[C@@H](O)[C@H](O)[C@H]6O)[C@](C)(CO)C5CC[C@]43C)[C@@H]2CC1(C)C (stereo not given in full),,2.47% [at 11.5 µM]
OCc1ccccc1O[C@@H]1O[C@H](CO)[C@@H](O)[C@H](O)[C@H]1O,inactive,
Cc1cccc(-c2[nH]c(CNc3ccccc3F)nc2-c2ccc3ncnn3c2)n1,inactive,
